Among all 31,000 sequences or so, about 1,400 (4.5%) were called active.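 How the source made its calls: active means median seed-adjusted z-score above 1 or below -1; inactive means the rest.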 The sample as a whole holds a higher share of actives than the screen did.

Drawing on PubChem BioAssay AID1347426 (Functional Genomics Laboratory (NCATS/FGL), 2020), this text covers median seed-adjusted z-score for 69 sequences.

The nature of the assay: Novel Modifiers of Survival Motor Neuron (SMN) Protein: Gene Identification via Genome-wide siRNA Screen.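 Further: luminescence tracks full-length SMN protein made from the SMN2 reporter.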 As to conditions: HEK293T SMN2-luciferase reporter, siRNA knockdown, 72 h; actives lie on both sides. The method in brief:
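Luciferase signal, proportional to full-length SMN made from an SMN2 cDNA reporter in stable HEK293T cells, was read 72 h after siRNA reverse transfection. Values were expressed as MAD scores after non-targeting-control normalization and log10 conversion; seed analysis flagged off-targets.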
Consider GCAUCUUCACCAAAGUCAUTT against RHEBL1, for which the median seed-adjusted z-score was -0.268 (inactive).

Consider GGUGUUUGAUAUACAGAGGTT against RABL2A, for which the median seed-adjusted z-score is 0.794 (inactive).

As for GGAGAAUGGUUCGACUGUUTT against CKAP5, the median seed-adjusted z-score is -1.87 (active).

With CCUGGAGCAUCGUAACAUUTT against F11, the median seed-adjusted z-score was -0.0319 (inactive).

GGUGGUACAAGAGAACGAATT against JARID2: the median seed-adjusted z-score was 0.115 (inactive).

On to CUCUGUGAAUGGUGCCGAATT against FAM57A, for which the median seed-adjusted z-score is 0.0434 (inactive).

In the case of AGACUUUGUUGUUACACUUTT against SYPL1, the median seed-adjusted z-score was -0.457 (inactive).

With CCCAGUUCCUGCUAUCUCATT against POU2F3, the median seed-adjusted z-score is -1.53 (active).

For GACUUGAAGAUGCUAAUCATT against TIPIN, the median seed-adjusted z-score is 0 (inactive).

For CAAACAAUAUGAGAGUGUUTT against IL7, the median seed-adjusted z-score is 0.253 (inactive).

As for GGUCAUGGAUGUGCACGAUTT against KRT14, the median seed-adjusted z-score was -0.127 (inactive).

Regarding AGAACAACGUGAAGGCACATT against TNPO2, the median seed-adjusted z-score was 0.0785 (inactive).

For CGUGGACAGCUGCAGAAAATT against EDIL3, the median seed-adjusted z-score is 0 (inactive).

As for GGAUCUUCGUGAAGUAUUUTT against TRA2A, the median seed-adjusted z-score was -0.187 (inactive).

Turning to AGCUUUCUUGAGCACCUGATT against LRRC32, the median seed-adjusted z-score was 0.0464 (inactive).

On to GCACCAUCGUCCUUGAACATT against DUOX1, for which the median seed-adjusted z-score is -1.09 (active).

With GGUUUUAGACCACACUAAATT against MSH3, the median seed-adjusted z-score was 0.428 (inactive).

For the sequence ACCGAGAGAUGGUAUAUGATT against SUPT4H1, the median seed-adjusted z-score was -1.01 (active).

As to UCCCAGUUCUGAUACAUAUTT against SAE1, the median seed-adjusted z-score is 0.831 (inactive).

For CGUUAUUGUUAGCAACACUTT against ZNF280A, the median seed-adjusted z-score is -0.207 (inactive).

Take GCAAGGUUCCUAGCGUGUATT against VCAM1: the median seed-adjusted z-score was 0.19 (inactive).

Regarding CAUUCACGAUCUUCCCGUATT against MYO16, the median seed-adjusted z-score was -0.072 (inactive).

Consider CGUCGCGCCCUGUACAUAATT against GPR35, for which the median seed-adjusted z-score is -1.46 (active).

Regarding GAAAGGCAGUUUUCGUAAATT against NXF3, the median seed-adjusted z-score is 0.672 (inactive).

As for GCAAAUCAGAGGUUCAGAUTT against SQLE, the median seed-adjusted z-score was -1.14 (active).

On to GUCUUUACUCUUCAACUGATT against THBS4, for which the median seed-adjusted z-score is -0.28 (inactive).

As for CCAAAGCUCUCAUCGGAGATT against GNS, the median seed-adjusted z-score was 0 (inactive).

As to CACUUACGGUGUGAAAGGATT against SOX5, the median seed-adjusted z-score was 0.123 (inactive).

In the case of GGAUGCGUUGAAUAAGUUUTT against MGAT4A, the median seed-adjusted z-score was 0.134 (inactive).

CCAUCGACAUUGAAACCUUTT against PITPNM2: the median seed-adjusted z-score is 0.275 (inactive).

As to GUAUAGGGCCUGUAAGUUUTT against LANCL1, the median seed-adjusted z-score is 0 (inactive).

With GGAACGUGGUACUUAGUUATT against HMGCS1, the median seed-adjusted z-score is 0.0596 (inactive).

Turning to CCCAGACAAAUUACCUAUATT against CAD, the median seed-adjusted z-score is 2.37 (active).

For the sequence GGUCUAUACAGAGUCAAUATT against MRCL3, the median seed-adjusted z-score is -0.00909 (inactive).

As to CAGCAACCAGAGGAGUAUATT against TCF20, the median seed-adjusted z-score is 0.392 (inactive).

With GCAACAUCCUGGUUUUCGATT against LRP2, the median seed-adjusted z-score is -0.512 (inactive).

GCAUUUCUUGGGUUGGUGATT against GABPA: the median seed-adjusted z-score is 1.43 (active).

Take AAAUCACACCAAACACUUATT against STX11: the median seed-adjusted z-score is -0.518 (inactive).

As to GUAGCUUGCUACUCCAGAATT against POLR2D, the median seed-adjusted z-score was -3.79 (active).

Regarding GUGGUCACUUGGUUCCAGATT against LBX2, the median seed-adjusted z-score is 0.538 (inactive).

As for GCUCUGUAAUAGUCGACUATT against TOPBP1, the median seed-adjusted z-score was 0.0888 (inactive).

In the case of GGGCAGUUCUUGCAACCAUTT against ALDH1A2, the median seed-adjusted z-score is 0.564 (inactive).

As for GAAUUAUGGAUGACGAUAATT against CAPSL, the median seed-adjusted z-score is -0.168 (inactive).

Turning to GCACCAUAGACUUUCGGGATT against HPCA, the median seed-adjusted z-score was 0.12 (inactive).

Consider ACACCAGCCUUGCACCUGATT against NCR1, for which the median seed-adjusted z-score is -0.26 (inactive).

As to GAACUGCUCAGGACUAUAATT against TBRG1, the median seed-adjusted z-score is -1.47 (active).

For GAACAUUGGUUCUUAGAGATT against MKRN2, the median seed-adjusted z-score was 0 (inactive).

As to CAAGUACAAUACUAACUGUTT against ZNF280C, the median seed-adjusted z-score is 0.336 (inactive).

Regarding “GCCUCGAGCCUAUUCGUUATT against PCDHB4”, the median seed-adjusted z-score is 0.00998 (inactive).

Consider GGCUCUUCAAGGCUAUGAATT against ANXA6, for which the median seed-adjusted z-score is -1.01 (active).

As to UCGUCUUUGUCACCCGAAATT against CCL5, the median seed-adjusted z-score is 0.11 (inactive).

GGCACGGUUUUGGUCGAAATT against FREM2: the median seed-adjusted z-score was 0.143 (inactive).

On to CCAAGAAACUAACACGCUATT against PFKFB2, for which the median seed-adjusted z-score was 0.311 (inactive).

With CAACGAUGCUAGAAGAAUUTT against PCOLCE2, the median seed-adjusted z-score is -1.15 (active).

For the sequence CUAUCAGGGAAAUUACGUATT against ZNF713, the median seed-adjusted z-score was -0.0652 (inactive).

As to GAACAUUGGUGACUAUAUUTT against GRIP2, the median seed-adjusted z-score was -0.0256 (inactive).

For GGAACAGCACAGAACAGCATT against ARID5A, the median seed-adjusted z-score is 0.0642 (inactive).

Consider UGAAAGGACUGGAGUCCAATT against OLFM1, for which the median seed-adjusted z-score was -0.103 (inactive).

With GGAGUCUACUUUACCGGUATT against BPIL2, the median seed-adjusted z-score is -0.63 (inactive).

GGCUUCAUAUCUAGACUAATT against APOBEC3A: the median seed-adjusted z-score is 0.467 (inactive).

For GAGAUAUUUGAGUCGUUAATT against GBP7, the median seed-adjusted z-score is 0 (inactive).

Take GACCUUCCACAGUACAUCATT against MAST3: the median seed-adjusted z-score was -0.642 (inactive).

For CUACUCAACAGACAUAAUATT against TRIP13, the median seed-adjusted z-score was 1 (active).

Turning to CCAUGCUCCAGUUAUCUUUTT against SLC10A6, the median seed-adjusted z-score was -0.803 (inactive).

Turning to GAAUGAGUUUUGUCAUGGATT against SUV39H2, the median seed-adjusted z-score was -0.279 (inactive).

Consider CCUUGCCUCUAUGAGAUCATT against CHCHD2, for which the median seed-adjusted z-score is 0.0884 (inactive).

For the sequence GAGUCCCAUUUACAGCUAUTT against PFTK2, the median seed-adjusted z-score is -1.16 (active).

Consider GCUUCAAUGAGACAACCCUTT against IP6K2, for which the median seed-adjusted z-score was -0.193 (inactive).

Regarding CGGUGCUCCCUGUCAUAAATT against CCR2, the median seed-adjusted z-score was -0.00107 (inactive).
